Screening data deposited in PubChem by Center for Chemical Genomics, University of Michigan.
The sample as a whole holds a higher share of hits than the screen did.
Dicer inh = human Dicer pre-microRNA cleavage inhibition; cat-ELCCA pre-miR-21 Dicer processing, chemiluminescence; stronger effect = higher value; z-score at 25 µM; 47,000 tested, 6% active; in the data active = z-score above about 3, passing the limit was not always enough;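 also: plate controls were vehicle for no effect and no enzyme for full effect; higher signal means more uncleaved substrate so more Dicer inhibition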
* = called active by the depositor.

SMILES	Dicer inh
Nc1csc2cc(C(F)(F)F)cc(Cl)c12	0.48
CCOC(=O)C(NC(=O)c1cc2ccccc2s1)C(=O)OCC	-0.96
Nc1ccc2nc(SCc3ccc(Cl)cc3)sc2c1	3.9*
CC1(C)Cc2c(sc3[nH]c(=O)n(CC(=O)O)c(=O)c23)CO1	3.9*
CCc1nc2c(=O)n(C)c3c(c(=O)n(C)c(=O)n3C)c2o1	0.28
COc1ccc(N2CCN(c3ncc4c(n3)CCCC4=O)CC2)cc1	-1.6
CCCCCCNC(=O)NCCC(=O)O	-1.2
COc1ccc(C2=NN3C(C2)c2cc(Cl)ccc2OC3c2cccnc2)cc1 (centres undefined)	2.7
COc1ccc(O)c(C2=NN3C(C2)c2cccc(OC)c2OC3c2cc(OC)ccc2OC)c1 (centres undefined)	2.9
CSc1nnc2c(n1)OC(c1ccc(N(C)C)cc1)Nc1ccccc1-2 (centres undefined)	23
COc1cc(/C=N/N=C/c2ccccc2O)cc(OC)c1OC	7.4*
Cc1cccn2cc(-c3ccc(F)cc3)cc12	4.4*
CCCC(=O)N(c1ccc2oc(=O)sc2c1)S(=O)(=O)c1ccc(F)cc1C	1.7
O=C1c2ccc([N+](=O)[O-])cc2C(=O)N1CNc1ccc(Cl)cc1	2.1
Cc1cc(C)nc(NC(=O)C(=O)NC(=O)c2c(F)cccc2Cl)n1	0.39
NC(=O)C1CCN(c2cc(C(F)(F)F)ccn2)CC1	0.28
Cc1cc(C)c2c(N)c(-c3n[nH]c(=S)n3Cc3ccccc3)sc2n1	-2
CCCCC(=O)Nc1nc2ccccc2s1	-0.22
O=C(Cn1c(=O)oc2ccccc21)Nc1nnc(SCC(=O)N2CCCCC2)s1	1.1
O=C(NCc1cccnc1)c1nn2c(c1Cl)NC(c1ccccc1)CC2C(F)(F)F (centres undefined)	-1.8
COc1ccc(Oc2c(C(F)(F)F)oc3cc(OC(=O)c4ccco4)ccc3c2=O)cc1	-0.47
Cc1cc(C)n2c(Br)c(CSc3nnnn3-c3ccccc3)nc2n1	4.2*
CCN(C(=O)c1cnccc1C(F)(F)F)c1cccc(C)c1C	-0.66
CC(C)(C)C1CCc2oc3ccc(NS(=O)(=O)c4ccc(C(=O)O)cc4)cc3c2C1 (centres undefined)	4.2*
C=CCN1C(=O)C(O)(CC(=O)c2ccc(C)cc2)c2ccccc21 (centres undefined)	-0.13
SMILES	Dicer inh
O=C(O)CCSc1nnc(COc2ccccc2)o1	-0.24
O=C(CCSc1nc(-c2ccco2)cc(C(F)(F)F)n1)NCc1cccnc1	2.2
Cc1cc(C)c2c(=O)[nH]c(SCC(=O)c3ccc(O)c(O)c3)nc2n1	3.7*
CN1CCN(CCCCC(=O)O)CC1	4*
CCOC(=O)c1c(N/N=C\c2c(Cl)cccc2Cl)n[nH]c1C	-2.3
Cn1nc(-c2ccc(-c3ccn(S(C)(=O)=O)n3)s2)cc1C(F)(F)F	4*
CC(C)C(NC(=O)OCc1ccccc1)C(=O)NCC(=O)O (centres undefined)	0.24
CCNC(=S)Nc1sc(C)c(C)c1C(=O)OCC	5.3*
C=CCN1C(=O)C(O)(CC(=O)c2ccc(C(C)(C)C)cc2)c2ccccc21 (centres undefined)	-1.6
Cn1c(=O)[nH]c(=O)c2c1nc(NCCO)n2CC(O)COc1ccccc1 (centres undefined)	0.01
COc1ccc(N(CC(O)Cn2c3ccccc3c3ccccc32)S(C)(=O)=O)cc1 (centres undefined)	0.88
COc1cccc2c1OC(c1ccncc1)N1N=C(c3cc(C)ccc3O)CC21 (centres undefined)	2.5
O=S(=O)(c1ccc(-c2ccc(S(=O)(=O)N3CCOCC3)s2)s1)N1CCOCC1	-0.29
O=S(=O)(Nc1cccc(-c2cn3ccccc3n2)c1)c1ccc(Br)cc1	4.4*
Cn1c(=O)c2c(nc(Oc3cc(Cl)c(Cl)cc3Cl)n2Cc2ccccc2)n(C)c1=O	0.29
O=C(O)c1cccc2cccc(S(=O)c3ccccc3CO)c12 (centres undefined)	-0.98
CCCCNC(=O)Nc1cc(C(C)(C)C)nn1C	-1.8
Fc1ccc(CN2CCCN(Cc3ccc(F)cc3)C2c2ccc3c(c2)CCO3)cc1	-0.74
O=C(NCc1ccc(F)cc1)c1cc2n(n1)C(C(F)(F)F)CC(c1ccco1)N2 (centres undefined)	2.6
O=S(=O)(c1ccc(F)c(Cl)c1)N1CCC(O)(c2ccc(Cl)cc2)CC1	0.04
Cn1c(SCC(=O)c2ccc(Cl)cc2)nnc1SCC(=O)c1ccc(Cl)cc1	-0.58
CCOc1ccc2nc(SCCc3ccccc3)[nH]c2c1	1.3
CC1CCCC(C)N1C(=O)c1cc2n(n1)C(C(F)(F)F)CC(c1ccc(Cl)cc1)N2 (centres undefined)	0.63
CC(C)CC(C(=O)O)N1C(=O)C2CC=C(Cl)CC2C1=O (centres undefined)	-0.93
Cc1ccc(Nc2nc3ccccc3s2)c(C)c1	0.88
SMILES	Dicer inh
CC1CCc2c(sc3nnn(CC(=O)OCc4ccccc4)c(=O)c23)C1 (centres undefined)	0.76
CC(C)C(=O)N(c1ccc2oc(=O)sc2c1)S(=O)(=O)c1ccccc1	2.6
CCOC(=O)C12CCCC(C(=O)OCC)(CC1=O)C(=O)C2	0.14
COc1ccc(Nc2nnc3c4ccccc4c4ccccc4c3n2)cc1	-0.71
COC(OC)c1cc(=O)[nH]c(SCC(=O)c2ccc(C)cc2)n1	-1.7
O=C(Nc1ncc2c(n1)CC(c1ccccc1)CC2=O)c1ccco1 (centres undefined)	4.2*
O=C1CS(=O)(=O)C(c2cccnc2)N1Cc1ccc(F)cc1 (centres undefined)	0.87
COc1ccc(C2Nc3ccccc3-c3cc(C)nn32)cc1 (centres undefined)	1.8
O=C(C1Cc2ccccc2C1)N1CCOCC1	7.3*
CCOC(=O)C1CCCCN1C(=O)c1c(SC)nsc1SC (centres undefined)	2.2
c1ccc2c(CN3CCN(Cc4ccncc4)CC3)c[nH]c2c1	0.38
Cc1c(O)nc(SCC(=O)N2CCc3ccccc32)n(-c2ccccc2)c1=O	0.01
CSc1scc(-c2cccc(Cl)c2)c1C#N	-0.55
CCOc1cc(C2C(C(=O)OCC3CCCO3)=C(C)NC3=C2C(=O)CC(C)(C)C3)cc(Cl)c1O (centres undefined)	1.2
COC(=O)C1=C(C)NC2=C(C(=O)c3ccccc32)C1c1ccccc1OCc1cccc(F)c1 (centres undefined)	-0.04
COc1ccc(OC)c(Sc2nc(C)c([N+](=O)[O-])c(C)c2C#N)c1	-10
Cc1ccc(-c2n[nH]c(=S)o2)cc1	4.8*
COC(=O)C1=C(Nc2ccccc2NS(=O)(=O)c2ccc(C(F)(F)F)cc2Cl)CSC1	-0.77
O=[N+]([O-])c1ccc2c(c1)C(=NO)c1cc([N+](=O)[O-])ccc1-2	-0.89
CC(=O)Cn1c(=O)n(-c2ccc(Cl)c(Cl)c2)c(=O)c2cc(-c3ccccc3)sc21	-5.5
CCOC(=O)CN1C(=O)C(=O)c2ccccc21	4.6*
Cc1nn(C)c(NCCCN2CCOCC2)c1[N+](=O)[O-]	0
O=C1NC(c2cccc(Br)c2)Nc2ccccc21 (centres undefined)	2.1
COc1cccc2c1OC(c1ccc(O)cc1)N1N=C(c3ccccc3O)CC21 (centres undefined)	4
COC(=O)c1c(NC(=O)Nc2cccc(Cl)c2)sc2c1CCCC2	3.4*
SMILES	Dicer inh
Oc1ccccc1-c1ccnc2cc(-c3ccc(Cl)cc3)nn12	3.3*
COc1ccc(NC2=CC(=O)CC(C)(C)C2)c(OC)c1	-1.6
CC(C)OC(=O)c1cc2ccccc2c(=O)s1	-0.39
O=C1/C(=C\c2ccccc2)S(=O)c2ccccc21 (centres undefined)	1.5
O=C(c1ccc(F)cc1)N1CCCn2c(SCc3ccccc3Cl)nnc21	2.5
COC(=O)c1sc(N2C(=O)c3oc4ccc(F)cc4c(=O)c3C2c2ccc(SC)cc2)nc1C (centres undefined)	0.92
